MazF activator: activators of E. coli MazEF toxin-antitoxin RNase, primary screen, biochemical, fluorescence, uHTS | activation, % at 20 µM | FAM/BHQ RNA-DNA oligo cleavage fluorescence, 5 h | Endoribonuclease toxin MazF (Escherichia coli (strain K12)), P0AE70 | 350,000 compounds, 0.32% hits; in the data active means activation above about 50%
Target sequence (P0AE70 whole entry, looked up): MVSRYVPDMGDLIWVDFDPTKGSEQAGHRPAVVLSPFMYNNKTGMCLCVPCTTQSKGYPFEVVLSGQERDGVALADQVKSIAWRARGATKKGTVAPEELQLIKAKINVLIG
PfHsp40 yeast: rescue of yeast from PfHsp40 toxicity, primary screen, S. cerevisiae, ATP luminescence | growth rescue, % at 12.5 µM | AID 504582, 2011 | 340,000 compounds, 0.68% hits | S. cerevisiae expressing PfHsp40, growth rescue; in the data active means growth rescue above about 28%, passing the limit was not always enough;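 further: yeast W303a lacking pdr1 and pdr3 grown in galactose medium; growth measured after three days at 30 °C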
BJeLR viability: MLPCN primary cell-based screen for lethality selective to Ras in HRASV12 cells. BJeLR (HRASV12) viability, CellTiter-Glo ATP luminescence, 48 h. inhibition, % (no concentration beside the values). 300,000 compounds, 0.17% hits; in the data active means inhibition above about 50%
PrPC TRFRET: inhibitors of human cell surface prion protein PrPC, primary screen, cell-based, TR-FRET. Major prion protein (Homo sapiens), P04156. TR-FRET read-out. inhibition, % at 13.8 µM. 370,000 compounds, 0.43% hits; in the data active means inhibition above about 24%; further: 0% = median of the test wells and 100% = reference compound wells
DUSP3 inh: VHR1 phosphatase inhibitors, primary screen, biochemical, absorbance, uHTS; inhibition, % at 13.3 µM; 290,000 compounds, 0.52% hits; Dual specificity protein phosphatase 3 (Homo sapiens), P51452; recombinant VHR phosphatase, pNPP absorbance; in the data active means inhibition above about 50%
Target sequence (P51452 whole entry, looked up): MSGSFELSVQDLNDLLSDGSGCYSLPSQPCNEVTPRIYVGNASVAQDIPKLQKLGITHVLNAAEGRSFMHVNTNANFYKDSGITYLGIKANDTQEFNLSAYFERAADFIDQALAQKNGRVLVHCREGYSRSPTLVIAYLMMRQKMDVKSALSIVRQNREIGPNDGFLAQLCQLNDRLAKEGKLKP
PrP UTR inh: inhibition of PrP 5' UTR reporter expression; cell-based PrP 5' UTR mRNA reporter, plate reader; inhibition, % (no concentration beside the values); 340,000 compounds, 0.35% hits; AID 488862, 2010; in the data active means inhibition above about 52%; further: 0 = median of the neutral control wells
* marks the source's active call; other numbers are inactive results; . = no result given. An excerpt weighted towards active compounds, which were near 2.1% of everything screened.

SMILES	MazF activator	PfHsp40 yeast	BJeLR viability	PrPC TRFRET	DUSP3 inh	PrP UTR inh
CC(Oc1ccc2c3c(c(=O)oc2c1)CCCC3)C(=O)NCCCn1ccnc1 (stereo not drawn)	11.8	-0.1	-3.4	-0.5	57.9*	-8.8
O=C(O)CSc1cc(NS(=O)(=O)c2cccc([N+](=O)[O-])c2)c2ccccc2c1O	-32.5	96.5*	-8.5	-27.1	69.3	-15.4
CC(=O)Nc1nc(COc2ccccc2)cs1	1.7	-0.7	21.6	11.0	-11.2	-57.2
CC1CCC(=NNS(=O)(=O)c2ccc([N+](=O)[O-])cc2)CC1 (stereo not drawn)	110.2*	-0.9	.	-14.6	.	-4.0
O=C(NCCCNc1ccnc2cc(Cl)ccc12)c1ccccc1F	9.5	1.2	12.3	-5.8	13.9	-25.9
Clc1ccc2c(c1)c1cc(Cl)ccc1n2CN1CCOCC1	4.4	367.4*	-5.0	7.7	4.2	-8.6
CC(=O)C1C(=O)C=C(c2cccs2)CC1c1ccccc1 (stereo not drawn)	-15.0	0.0	3.5	-1.9	-4.4	-12.6
O=C(/C=C/c1ccccc1Cl)c1ccccc(=O)c1O	-19.0	64.0*	25.7	-8.1	-17.2	-18.1
COC(=O)[C@]1(Cc2ccccc2)N[C@H](CN(C)C(=O)c2ccc(C)cc2)[C@@H]2C(=O)N(Cc3ccccc3)C(=O)[C@@H]21	-1.8	47.4*	.	3.9	.	-19.6
CC(C)COC(=O)n1ccc(C(=O)N2CCCCC2)n1	10.1	-1.3	5.5	-8.0	51.2*	-21.2
CCOC(=O)C1=C(O)c2ccccc2C(=O)/C1=C\c1ccc(C)cc1	151.0*	1.0	.	.	-0.8	-27.6
COc1ccc(N2C(=NC(=O)C3CCCO3)SC3CS(=O)(=O)CC32)cc1 (stereo not drawn)	2.5	-1.7	1.0	5.5	55.6*	-5.4
CC(=O)Nc1cccc(C(=O)/C=C/c2ccc(F)cc2)c1	4.5	-1.1	0.4	5.2	10.6	17.6
CC(=O)Oc1c(Sc2ccccc2[N+](=O)[O-])c(C)nn1C(C)(C)C	8.2	42.3*	.	2.6	8.3	-3.4
O=c1[nH]c2ccccc2n1C1=CCCC1	-5.2	-0.3	-3.4	-0.1	13.9	-19.4
CCOc1ccccc1N1CCN(c2nc3ccccc3nc2C(C#N)C(=O)OC)CC1 (stereo not drawn)	-4.3	1.4	-7.9	-8.2	13.7	-10.3
O=C(N1CCOCC1)N1CCN(S(=O)(=O)c2cccc([N+](=O)[O-])c2)CC1	3.5	1.4	13.2	-17.2	-9.7	-6.6
CC(NC(=O)c1cn(C)c2ccc(S(=O)(=O)N3CCCC3)cc2c1=O)c1ccc2c(c1)OCCO2 (stereo not drawn)	3.5	42.4*	-8.2	0.1	19.7	-7.3
CCOc1ccccc1CN1CCNC(=O)C1CC(=O)NC1CCCCC1 (stereo not drawn)	6.6	-0.9	-1.4	2.8	51.2*	-12.0
COC(=O)c1cc2c(-c3ccccc3)c(C)c3ccccn3c-2c1C(=O)OC	50.1*	-0.1	7.5	-12.9	6.3	-20.6
Oc1ccccc1C=NNC(=S)NC1CC2C=CC1C2 (stereo not drawn)	1.9	.	.	2.9	.	.
O=C(C1CC(=O)N(C2CCCCC2)C1)N1CCc2ccccc21 (stereo not drawn)	11.4	61.0*	-7.3	-2.9	9.8	-18.0
CCOc1ccc(-c2n[nH]c(=S)o2)cc1	3.5	6.6	-2.1	1.9	33.4	-24.8
CC(C)c1nc(SCC(=O)NC2CCCC2)c2ccccc2n1	9.8	0.4	-10.7	16.4	25.5	-19.6
COc1ccc(CNC(=S)NC2CCCC2)cc1	-2.6	-0.4	10.1	1.5	-3.9	-14.5
SMILES	MazF activator	PfHsp40 yeast	BJeLR viability	PrPC TRFRET	DUSP3 inh	PrP UTR inh
O=C(CS(=O)c1ccccc1[N+](=O)[O-])Oc1ccc(Br)cc1 (stereo not drawn)	2.7	67.6*	2.5	-10.6	21.9	-12.5
Cc1ccc(-c2nc3c4ccccc4ccn3c2Cc2cccc(F)c2)cc1	.	.	.	1.7	.	.
O=C(NNC(=S)Nc1cccc(C(F)(F)F)c1)c1ccc(Cl)cc1Cl	-2.1	35.7*	-9.6	1.3	-13.1	-19.0
COc1ccc(S(=O)(=O)N(C)C[C@H]2OCc3cn(nn3)CCCC(=O)N([C@H](C)CO)C[C@@H]2C)cc1	1.7	.	.	1.1	.	.
C=CCN(CC#CC1=CCCCC1)Cc1ccc(OC)cc1OC	.	.	.	4.8	.	.
CC(C)c1nc2sc3c(=O)[nH]cnc3c2c2c1CCCC2	67.8*	-1.3	7.9	0.6	5.4	-15.5
CCCn1c(N)c(C(=O)CSc2nc(C)cs2)c(=O)[nH]c1=O	1.0	26.5*	4.3	-3.4	-3.8	-5.6
CC(C)(C)NC(=O)CC1C[C@H](C(=O)N2CCOCC2)[C@@]2(CCC3CCCC3)c3[nH]c4ccccc4c3CCN2C1=O (stereo partly drawn)	8.1	-1.9	.	14.0	.	-4.1
O=C(CSc1ncccn1)N1CCCc2ccccc21	4.2	1.0	.	1.6	-0.6	-18.8
CCOC(=O)c1cc2ccccc2n1C1CCN(CCc2ccccc2)CC1	.	.	.	10.5	.	.
CCOc1ccc(N2C(=O)CC(Sc3ncccn3)C2=O)cc1 (stereo not drawn)	3.0	0.1	4.9	0.2	6.4	-27.6
CCCCn1c(CCl)nc2cc(S(=O)(=O)N3CCOCC3)ccc21	7.5	0.3	.	3.9	.	-3.2
CC(=O)O[C@@]12CO[C@@H]1C[C@@H](O)[C@@]1(C)C(=O)[C@H](O)C3=C(C)[C@@H](OC(=O)[C@H](O)[C@@H](NC(=O)c4ccccc4)c4ccccc4)C[C@@](O)([C@@H](OC(=O)c4ccccc4)C12)C3(C)C (stereo partly drawn)	2.7	1.1	33.8	7.3	12.5	20.5
COc1ccccc1NC(=O)N(CCN(C)C)Cc1cc2cc(C)ccc2[nH]c1=O	3.5	0.7	-5.3	-1.0	51.6*	7.1
O=C(Cn1c(=O)oc2ccccc21)N1CCN(c2ccc(N3CCOCC3)nn2)CC1	12.2	-2.2	9.9	-6.5	54.5*	-13.8
COc1ccc(C2/C=C\CC(NC(=O)OCC3c4ccccc4-c4ccccc43)CC(=O)N2Cc2ccccc2F)cc1 (stereo not drawn)	-16.6	-0.1	.	.	.	-13.0
Oc1ccccc1N=Cc1ccc[nH]1	4.0	54.5*	-5.5	-15.5	7.9	-20.1
O=Nc1c(-c2c(O)[nH]c3cc(Br)ccc23)[nH]c2ccccc12	55.0*	1.2	-4.1	-50.2	9.5	-23.9
COc1ccc(C(=O)NCc2cnn(C)c2C)cc1OC1CCN(C(C)C)CC1	-0.1	0.3	-4.6	-4.2	53.5*	-15.9
C=CCn1c(O)c(C2=c3ccccc3=NC2=O)c2ccccc21	-0.8	-1.1	7.8	1.8	59.7*	-10.3
Cc1cc(F)ccc1-c1cc(C(=O)Nc2ccc(F)cc2)[nH]n1	.	.	.	8.5	.	.

Compound activity from PubChem.
